# From PubChem
# The list is not random: actives were taken first. Their share in the collection is about 5.7%.
# HEK293 tox = cytotoxicity counter-screen for GLP-1 receptor inverse agonists | actives 0.13% (n = 410,000) | HEK293 cAMP-luciferase reporter cells, luminescence, 24 h | Potency, µM (doses to about 38.3 µM), hits mostly inhibitors;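 further: loss of luciferase light is scored as toxicity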
#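 Here, cytotoxicity is scored as loss of luminescence. The MLSMR collection was tested on cells seeded in medium containing 10% Nu serum, with a 24 hr compound exposure preceded by 12 hours of culture.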
# D3 antag = D3 dopamine receptor (human) antagonism. max response, negative = inhibition, %. D3R cells, DiscoveRx beta-arrestin luminescence, antagonist mode; stronger effect = lower value. actives 2.5% (n = 360,000); in the data active means max response below about -50%; inconclusive means no clear call, values can overlap the other calls
# Target sequence (P35462 whole entry, looked up): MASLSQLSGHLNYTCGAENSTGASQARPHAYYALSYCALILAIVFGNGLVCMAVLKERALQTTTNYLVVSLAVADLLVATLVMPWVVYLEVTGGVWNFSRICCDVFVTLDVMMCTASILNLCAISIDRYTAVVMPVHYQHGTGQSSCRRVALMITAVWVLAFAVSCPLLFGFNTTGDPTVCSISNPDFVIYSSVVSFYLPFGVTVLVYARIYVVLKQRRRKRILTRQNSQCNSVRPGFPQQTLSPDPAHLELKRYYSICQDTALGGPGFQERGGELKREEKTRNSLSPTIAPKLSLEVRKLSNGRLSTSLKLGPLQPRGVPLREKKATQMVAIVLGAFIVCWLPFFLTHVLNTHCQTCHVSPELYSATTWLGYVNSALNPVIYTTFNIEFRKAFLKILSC
#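 Cells plated overnight at 1500 cells/well, then exposed to library compounds with dopamine controls for 90 minutes at 37 degrees C. DiscoveRx reagent added for 30–60 minutes at room temperature; luminescence read, quantitative HTS format.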
# GLP1R ag = agonists of human GLP-1 receptor; actives 0.007% (n = 380,000); P43220; Potency, µM (series often up to 45.6 µM), most hits filed as activators; HEK293 GLP-1R CRE-luciferase, luminescence, 4-6 h; cells express a hypersensitive GLP-1R form
# D3 ag = agonists of human D3 dopamine receptor | actives 0.58% (n = 410,000) | D3R DiscoveRx beta-arrestin cells, luminescence, 90 min | max activation, % | AID 652048; in the data active means max activation above about 30%
#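 Agonist-mode cell screen: cells plated at 1500/well and incubated overnight at 37 °C, then exposed to library compounds for 90 min at 37 °C. Detection reagent was added for 30–60 min at room temperature, and luminescence was read.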
# GLP1R inv ag = acts as inverse agonist at human GLP-1 receptor. HEK293 GLP-1R CRE-luciferase, luminescence, 24 h; GLP-1R form is constitutively active. P43220. actives 1.6% (n = 410,000). Potency, µM (doses to about 38.3 µM), actives largely listed as inhibitors; further: nearly all actives have a fitted effect of over 55% in size
#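 HEK293 cells stably co-expressing a cAMP-responsive luciferase reporter and constitutively active GLP-1R were seeded, incubated 12 h, then exposed to compounds for 24 h at 37 C. Luminescence was read 12 min after detection reagent; inverse agonists lower signal.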
# ClpP mod = qHTS Assay for Activators of ClpP; actives 1.9% (n = 340,000); purified B. subtilis ClpP, FRET peptide cleavage, 20 min; ATP-dependent Clp protease proteolytic subunit (Bacillus subtilis (strain 168)), P80244; Potency, µM (doses to about 57.5 µM); active means well fitted falling curve with a large enough effect; inconclusive means small, poorly fitted or top-dose-only effect; inactive means no such curve, though single readings can be large or run the other way; further: the source files actives as falling curves though it sought activators and does not explain the sign; nearly all actives have a fitted effect of over 65% in size
# Target sequence (P80244 whole entry, looked up): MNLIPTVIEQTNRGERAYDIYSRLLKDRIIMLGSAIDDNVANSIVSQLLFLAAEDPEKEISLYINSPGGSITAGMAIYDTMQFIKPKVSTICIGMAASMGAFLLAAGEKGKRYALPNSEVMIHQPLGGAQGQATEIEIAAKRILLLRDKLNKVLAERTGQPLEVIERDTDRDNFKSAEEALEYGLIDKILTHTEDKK
#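 ClpP 10 microg/mL final, pH 8 Tris/KCl buffer with BSA, glycerol, Tween-20; compound pinned in; FRET-FV substrate; RT 20 min; Ex320/Em430; ΔFRET vs ADEP 5.8 microM, DMSO, no enzyme.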
# ClpP validation = validation of B. subtilis ClpP protease hits (inhibitors); purified B. subtilis ClpP, FRET-FV substrate cleavage, 20 min; AID 743245; actives 40% (n = 470); Potency, µM (doses to about 57.5 µM), usual class: inhibitors; shares compounds with ClpP mod; further: nearly all actives have a fitted effect of over 70% in size
# A number is an active result; n = inactive; u = inconclusive; x = no result shown; ! = a repeat was not active. Unless noted, the call rests on the fitted dose curve; in most records, active means well fitted curve in the direction sought with a large enough effect; inconclusive means small, poorly fitted or top-dose-only effect, or another doubt; inactive means no such curve, though single readings can be large; an effect the other way counts as inactive or inconclusive.
SMILES,HEK293 tox,D3 antag,GLP1R ag,D3 ag,GLP1R inv ag,ClpP mod,ClpP validation
Cc1nnc(NC(=O)c2nc(SCc3ccccc3F)ncc2Cl)s1,n,x,x,n,n,n,x
CCOc1ccc(C(CC(=O)Nc2cc(C)c(Cl)cc2OC)N2Cc3ccccc3C2=O)cc1OC (stereo unspecified),n,x,n,n,n,n,x
COc1cc(OC)c(NC(=O)C2CCCN(c3ncnc4c3nc3n4CCCCC3)C2)cc1Cl (stereo unspecified),n,x,x,n,n,n,x
O=C(O)CCCCCN1C(=O)/C(=C/c2cn(-c3ccccc3)nc2-c2cccs2)SC1=S,n,n,n,n,u,x,x
COc1ccc(-c2nc3ccccc3s2)cc1NC(=O)c1ccc(F)cc1,n,x,x,n,n,n,21.7µM
O=c1oc2ccccc2cc1-c1nc(-c2cccc(Cl)c2)cs1,n,x,x,n,n,4.47µM,u
COc1ccc(-c2cc(C(=O)N3CCC3)c3ccccc3n2)cc1OC,n,n,n,n,n,3.2µM,n
COC(=O)[C@@]12C[C@@H](CC(=O)NCC3CCCCC3)C(=O)N(Cc3ccccc3)C1=CCC(C)(C)C2,n,n,x,n,n,n,x
CCOc1ccc(-n2nc3ccc(NC(=O)c4ccc5c(c4)OCCO5)cc3n2)cc1,n,n,n,n,n,8.9µM,u
O=C(NCc1ccccc1)C(c1ccc(C(F)(F)F)cc1)n1c(=O)c(-c2cc3ccccc3[nH]2)nc2ccccc21 (stereo unspecified),n,n,x,n,4.5µM,n,n
O=C(c1cc2c(=O)n3ccccc3nc2s1)N1CCOCC1,n,n,n,n,n,4.47µM,24.3µM
Clc1ccc(SCCCCN2CCOCC2)cc1,n,n,n,n,n,n,x
O=C(c1cnn(C(=O)c2ccccc2)c1)c1ccccc1O,n,n,n,n,n,n,n
COc1ccc(/C=C2\SC(=S)N(CCC(=O)NCCc3ccc(O)cc3)C2=O)cc1,n,n,n,n,n,n,x
CC(C)(C)C(=O)Nc1ccc(-c2nc3ccccc3s2)cc1,n,x,x,n,n,10µM,n
Cc1ccc2nc(-c3ccco3)c(Nc3ccccc3)n2c1,n,n,n,n,n,3.2µM!,u
Cc1c(OCC(=O)N[C@@H](Cc2ccccc2)C(=O)O)ccc2c3c(c(=O)oc12)CCC3,n,n,n,n,n,n,x
CCC(CC)C(=O)N1CCN(c2ccccc2)CC1,n,n,n,n,n,x,x
CCOc1ccc(N2CC(C(=O)Nc3ccc(S(=O)(=O)N4CCCCC4)cc3)CC2=O)cc1 (stereo unspecified),n,n,n,n,u,7.9µM,n
Cn1c(=O)n(C)c2cc(NS(=O)(=O)c3ccc(C(C)(C)C)cc3)c(NCc3ccccc3)cc21,n,x,x,n,n,3.5µM,22µM
O=C(Cc1ccc(F)cc1)Nc1cccc(-c2nc3cccnc3s2)c1,n,x,x,n,n,8.9µM,n
O=C(Nc1ccc2nc(SCC(=O)N3CCc4ccccc43)sc2c1)c1ccc(F)cc1,n,x,x,n,n,n,24µM
O=C(NC(c1ccc(-c2ccccc2)cc1)c1cnccn1)C1CCN(Cc2cccc(C(F)(F)F)c2)CC1 (stereo unspecified),u,n,n,n,u,n,x
O=C(CN1CCN(c2cccc(Cl)c2)CC1)Nc1nccs1,n,n,n,n,n,n,x
Cc1cccc(C)c1NC(=O)COC(=O)COc1ccc2c(C)cc(=O)oc2c1,n,n,n,n,n,n,n
SMILES,HEK293 tox,D3 antag,GLP1R ag,D3 ag,GLP1R inv ag,ClpP mod,ClpP validation
CC(c1ccc(N(C)C)cc1)c1ccnc2ccccc12 (stereo unspecified),x,x,x,x,x,n,x
CN1CCN(C(=O)CCNC(=O)Cn2ccc3ccccc3c2=O)CC1,n,u,n,n,n,n,x
Cc1cccc(C(=O)Nc2ccccc2C(=O)OCc2cc(=O)n3nc(C4CC4)sc3n2)c1,n,x,x,n,n,u,x
c1ccc(Cn2ncc3ccccc32)cc1,n,n,n,n,n,n,x
CCc1ccc(C(=O)c2cn(CC(=O)Nc3cccc(OC)c3)c3ccc(OC)cc3c2=O)cc1,n,x,x,n,n,n,x
CN(Cc1ccco1)C(=O)c1c[nH]c2ccc(S(=O)(=O)Nc3ccc4c(c3)OCCO4)cc2c1=O,n,n,n,n,n,3.5µM,n
COc1cccc2c1cc1c(=O)n(CC(=O)N3CCC(C)CC3)nc(C)n12,n,n,n,38!,n,2.5µM!,4.9µM
O=C1NC[C@H](c2ccccc2)OC(=O)[C@H](Cc2ccc(F)cc2)C/C=C\C[C@@H]1CC(=O)N(CCO)Cc1ccccc1,n,n,n,n,u,n,x
CCn1c(=O)cc(OCC(=O)Nc2cc(OC)c(OC)c(OC)c2)c2ccccc21,n,x,n,n,n,n,x
Cc1cc(C)c2nc(C)cc(Nc3ccc(C(=O)N(C)C)cc3)c2c1,n,n,n,n,u,n,x
Cc1ccc(S(=O)(=O)Nc2cc(Cl)c3oc4c(c3c2)C(=O)CC(C)(C)C4)cc1,n,x,x,n,n,n,x
COCCn1cc(C(=O)N2CCCC(C)C2)c2c3ccccc3n(C)c2c1=O (stereo unspecified),n,n,n,n,n,3.2µM,15µM
Cc1ccc(CC(=O)N2CCN(c3cccc(C(F)(F)F)c3)CC2)cc1,n,n,n,n,8.9µM,10µM,n
COc1ccccc1C1CC(c2ccco2)=NN1c1ccccc1 (stereo unspecified),n,n,n,n,10µM,3.55µM,27.3µM
c1ccc(-c2ccc(-c3cn4c(n3)CCC4)cc2)cc1,n,n,n,n,u,2.8µM,22µM
COc1ccc(CNS(=O)(=O)c2ccc(N3CCCCS3(=O)=O)cc2)cc1,n,x,x,n,n,n,x
Cc1cc(N2CCN(C)CC2)n2cc(-c3ccc(F)cc3)nc2n1,n,n,n,n,n,7.08µM,27.3µM
CC(=O)c1cccc(Nc2nn(-c3ccc(OC(F)(F)F)cc3)nc2C(C)=O)c1,n,x,x,n,n,n,x
Cc1ccc(C(=O)Nc2cccc(-c3nc4ccccc4o3)c2)c(Cl)c1,n,x,x,n,n,n,u
CN(C)C(=O)c1cc2c(c(-c3cccc(C4=CCCCC4)c3)n1)[C@@H](CCO)N(S(=O)C(C)(C)C)C2 (stereo partly specified),n,n,n,n,n,n,x
Cc1nc2nc[nH]n2c(=O)c1NS(=O)(=O)c1ccc(Br)cc1,n,x,x,n,n,n,x
